Experimental data from PubChem BioAssay (EPA / NIEHS).
Calls of active or inactive are those of the source. The calls were made as follows: active = hit-call score of the fitted dose curve at least 0.9, where 1 is the maximum; inactive = score below 0.9.

Assay: ATG_RORE_CIS: Attagene CIS-FACTORIAL HepG2 Assay for human RAR-related Orphan Receptor Element (RORE) (AID 2282959)
Details: HepG2 Attagene cis-factorial RORE reporter, mRNA; actives raise or lower the signal
Summary of the method: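 Multiplexed reporter assay measuring mRNA induction from a cis promoter element in transiently transfected HepG2 cells after 24 h treatment. Detection via RT-PCR and capillary electrophoresis fluorescence; DMSO serves as baseline.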

SMILES	outcome	AC50
CCC(=O)O	inactive	
Oc1cccc2c(O)cccc12	inactive	
CC1=NN(c2ccccc2)C(=O)C1	inactive	
Nc1ccc(O)c(C(=O)O)c1	inactive	
O=C(C=C(O)C(F)(F)F)C(F)(F)F	inactive	
CCCCCC(C)OC(=O)COc1ccc(Cl)c2cccnc12 (configuration not stated)	inactive	
COc1cccc(O)c1	inactive	
O=C(F)C(F)(F)C(F)(F)C(F)(F)C(F)F	inactive	
O=C(Nc1cccc([N+](=O)[O-])c1)c1cc2ccccc2cc1O		5.99 µM (active)
O=P(O)(O)CCC(F)(F)C(F)(F)C(F)(F)C(F)(F)C(F)(F)C(F)(F)C(F)(F)C(F)(F)F	inactive	
CCOC=O	inactive	
Oc1ccc(Cc2ccccc2O)cc1	inactive	
O=CC(F)(F)C(F)(F)C(F)(F)C(F)F	inactive	
CCCCCCCCCCCC[N+](C)(C)CCCCCCCCCCCC		26.1 µM (active)
CCc1ccccc1O	inactive	

Assay: ATG_Sox_CIS: Attagene CIS-FACTORIAL HepG2 Assay for human SRY-box transcription factor (SOX) (AID 2282960)
Details: HepG2 Attagene cis-factorial SOX reporter, mRNA; actives raise or lower the signal
Summary of the method: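 Cells were transfected with reporter constructs under cis-regulatory promoters, then exposed to chemicals for 24 h. Reporter transcripts were quantified by fluorescence after RT-PCR and capillary electrophoresis; activity was fitted in both directions against DMSO.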

SMILES	outcome	AC50
O=C1OC(=O)C(F)(F)C1(F)F	inactive	
CCCCc1ccc2ccccc2c1S(=O)(=O)O	inactive	
Oc1c(Cl)cc(Cl)cc1Sc1cc(Cl)cc(Cl)c1O	inactive	
CCOC(C)=O	inactive	
CCc1cccc(CC)c1N(COC)C(=O)CS(=O)(=O)O	inactive	
N=C(N)c1ccc(OCCCCCOc2ccc(C(=N)N)cc2)cc1	inactive	
CCCCCCCCCCCCCCCC(=O)OC	inactive	
O=C(O)CN(CCCN(CC(=O)O)CC(=O)O)CC(=O)O	inactive	
CCC1CO1 (configuration not stated)	inactive	
CC=O	inactive	
Cc1cc(Cc2cc(C)cc(C(C)(C)C)c2O)c(O)c(C(C)(C)C)c1		153 µM (active)
O=C(F)C(F)(F)C(F)(F)C(F)(F)C(=O)F	inactive	
CCOC(OCC)C(=O)c1ccccc1	inactive	
O=C1c2ccc(O)c(O)c2C(=O)c2c(O)ccc(O)c21	inactive	
CCc1cccc(CC)c1NC(=O)C(=O)O	inactive	
OCC(CO)(CBr)CBr	inactive	
CCOCCOCC	inactive	
OCC(F)(F)C(F)(F)C(F)(F)C(F)(F)C(F)(F)C(F)(F)C(F)(F)C(F)(F)C(F)(F)C(F)(F)C(F)(F)F	inactive	
CCOC(=O)c1nc(C(Cl)(Cl)Cl)n(-c2ccc(Cl)cc2Cl)n1	inactive	

SMILES	outcome	AC50
CC(C)c1c(C(=O)Nc2ccccc2)c(-c2ccccc2)c(-c2ccc(F)cc2)n1CC[C@@H](O)C[C@@H](O)CC(=O)O	inactive	
C[C@]12CC[C@@H]3c4ccc(O)cc4CC[C@H]3[C@@H]1C[C@@H](O)[C@@H]2O	inactive	
FC(OC(F)(F)C(F)(F)C(F)(F)F)C(F)(F)F (configuration not stated)	inactive	
CCC(=O)O	inactive	
Oc1cccc2c(O)cccc12	inactive	
CC1=NN(c2ccccc2)C(=O)C1	inactive	
Nc1ccc(O)c(C(=O)O)c1	inactive	
O=C(C=C(O)C(F)(F)F)C(F)(F)F	inactive	
CCCCCC(C)OC(=O)COc1ccc(Cl)c2cccnc12 (configuration not stated)	inactive	
COc1cccc(O)c1	inactive	
O=C(F)C(F)(F)C(F)(F)C(F)(F)C(F)F	inactive	
O=C(Nc1cccc([N+](=O)[O-])c1)c1cc2ccccc2cc1O	inactive	
O=P(O)(O)CCC(F)(F)C(F)(F)C(F)(F)C(F)(F)C(F)(F)C(F)(F)C(F)(F)C(F)(F)F	inactive	
CCOC=O	inactive	
Oc1ccc(Cc2ccccc2O)cc1	inactive	
O=CC(F)(F)C(F)(F)C(F)(F)C(F)F	inactive	
CCCCCCCCCCCC[N+](C)(C)CCCCCCCCCCCC	inactive	
CCc1ccccc1O	inactive	
